# Assay results published in article PMC4336329 (PLoS ONE, 2015).
# The campaign covered roughly 310,000 compounds. About 14,000 (4.5%) showed an effect of 50% or more. The effect is printed as a negative number. The list comes from a sample in which strong results are over-represented; it also holds similar structures and randomly drawn compounds.
# Target: human ether-à-go-go-related gene (hERG) potassium channel (human, UniProt Q12809)
# Assay: primary screen, population patch clamp on CHO cells stably expressing hERG; higher = less effect of the substance
# 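Also: peak tail current of the secondary pulse compared with the same well before compound.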
# Chain of human ether-à-go-go-related gene (hERG) potassium channel (Q12809 whole entry, looked up): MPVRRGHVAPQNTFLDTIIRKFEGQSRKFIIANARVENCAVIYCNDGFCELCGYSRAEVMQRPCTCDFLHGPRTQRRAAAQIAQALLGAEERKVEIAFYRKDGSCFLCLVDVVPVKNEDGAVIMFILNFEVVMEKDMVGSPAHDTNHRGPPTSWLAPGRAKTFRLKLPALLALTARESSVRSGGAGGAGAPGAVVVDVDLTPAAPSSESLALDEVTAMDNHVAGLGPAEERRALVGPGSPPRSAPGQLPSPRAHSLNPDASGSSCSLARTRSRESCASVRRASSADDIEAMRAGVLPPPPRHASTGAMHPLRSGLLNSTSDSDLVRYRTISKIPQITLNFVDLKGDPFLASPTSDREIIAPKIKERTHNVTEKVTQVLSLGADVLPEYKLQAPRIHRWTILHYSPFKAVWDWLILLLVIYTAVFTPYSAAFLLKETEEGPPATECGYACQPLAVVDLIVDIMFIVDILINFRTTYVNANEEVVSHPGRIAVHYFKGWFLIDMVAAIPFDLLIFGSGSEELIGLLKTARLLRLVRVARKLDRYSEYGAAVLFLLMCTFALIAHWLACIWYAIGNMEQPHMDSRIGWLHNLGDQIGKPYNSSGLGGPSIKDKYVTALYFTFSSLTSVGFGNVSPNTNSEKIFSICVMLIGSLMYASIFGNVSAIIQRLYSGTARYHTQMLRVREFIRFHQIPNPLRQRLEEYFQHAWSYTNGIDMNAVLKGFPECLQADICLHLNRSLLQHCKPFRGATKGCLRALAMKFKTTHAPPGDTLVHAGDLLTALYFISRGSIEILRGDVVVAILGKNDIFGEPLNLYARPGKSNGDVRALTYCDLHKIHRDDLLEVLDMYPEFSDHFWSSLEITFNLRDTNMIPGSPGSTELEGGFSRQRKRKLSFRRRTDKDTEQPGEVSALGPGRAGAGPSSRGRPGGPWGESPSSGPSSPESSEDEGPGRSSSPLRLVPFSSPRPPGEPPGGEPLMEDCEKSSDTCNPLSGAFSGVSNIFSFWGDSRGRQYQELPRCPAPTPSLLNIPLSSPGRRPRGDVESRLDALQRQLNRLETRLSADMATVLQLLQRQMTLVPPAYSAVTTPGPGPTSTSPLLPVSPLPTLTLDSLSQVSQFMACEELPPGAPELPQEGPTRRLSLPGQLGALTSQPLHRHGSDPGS
row,Compound,"hERG current change (%, negative = inhibition) at 10uM [%]"
1,OC(CSc1ccccc1Cl)CN1CCN(c2ccc(F)cc2)CC1 (stereo not shown),-57.4
2,C/C(=N/NC(=O)c1ccc(Br)o1)c1cccc(NC(=O)c2ccc(F)cc2)c1,-58.9
3,C=C1CCC[C@]2(C)C[C@H]3OC(=O)C(CN4CCOCC4)[C@H]3C[C@@H]12 (stereo partly shown),17.7
4,CCCCC1C2=C(CC(C)(C)CC2=O)OC2=C1C(=O)CC(C)(C)C2,-9.48
5,Cc1nn(-c2nnc(NC3CCCCC3)nn2)c(C)c1Br,10.8
6,Cn1c(=O)n(C)c2cc(NS(=O)(=O)c3ccccc3)ccc21,4.09
7,CSCCC(NC(=O)c1ccco1)C(=O)N1CC=C(c2ccccc2)CC1 (stereo not shown),-48
8,CC(=O)Nc1ccc(N/C(N)=N/c2nc(C)cc(C)n2)cc1,14
9,CCOc1cccc(-c2nn3c(-c4cc(C)[nH]n4)nnc3s2)c1,-58.2
10,CCc1ccc2[nH]c(=O)c(CN(CCN3CCCC3)C(=O)NC3CCCCC3)cc2c1,-40.9
11,COc1ccccc1NC(=O)CC1CCCC1,15.4
12,COC(=O)c1ccc(NC(=O)CN2CCN(CC#N)CC2)cc1.O=C(O)C(=O)O,3.24
13,CCN1CCCC1CNc1ncnc2c1[nH]c1ccc(Cl)cc12 (stereo not shown),-77.1
14,O=C(c1ccc2ccccc2n1)N1CCN(c2ccccc2)CC1,-3.81
15,CCN1CCN(C(c2cccs2)C(C)NC(=O)c2cccc(OC)c2)CC1 (stereo not shown),-4.05
16,CC(=O)c1c(C)nc2ccccc2c1N,-10.1
17,Cc1nc2ccccc2nc1OCC(=O)Nc1ccccc1,14.8
18,CCCc1cc(C(=O)N2CCCC(N3CCN(c4ccccc4C)CC3)C2)n(C)n1 (stereo not shown),-35.8
19,CC(C)(C)c1ccc(S(=O)(=O)n2c(CN3CCOCC3)nc3ccccc32)cc1,3.73
20,CCc1ccc(NC2=NCCCS2)cc1,-9.94
21,COc1ccc(CCN(C)Cc2c(F)cccc2F)cc1OC,-25.6

row,Compound,"hERG current change (%, negative = inhibition) at 10uM [%]"
1,CC(=O)Oc1ccc(/C=C(\NC(=O)c2ccco2)C(=O)NCc2ccco2)cc1,-52
2,CC1CCCN(CCC(=O)Nc2ccc3c(c2)CCC3)C1.Cl (stereo not shown),-33.5
3,COC(=O)c1c(NC(=O)C2CCCCC2)sc2c1CCN(C(C)C)C2.Cl,-16.5
4,C=CCNC(=O)C1CCN(S(=O)(=O)c2ccccc2)CC1,-2.98
5,CSc1sc(C(=O)N2CCc3ccccc32)cc1S(=O)(=O)C(C)C,14.2
6,Cc1cccc(CCNC(=O)CCS(=O)(=O)c2cc3c(cc2Cl)NC(=O)CO3)c1,3.71
7,O=C(Cc1ccccc1)N1CCN(Cc2ccc([N+](=O)[O-])cc2)CC1,-63.4
8,COCC(=O)Nc1nc2n(n1)C(c1ccccc1)CC(c1ccc(OC)cc1)N2 (stereo not shown),-3.73
9,Cc1ccc(CSCc2nnc(SCC(=O)N3CCN(c4ccccc4)CC3)n2C)cc1,-54
10,Cc1ccc(/C=N/NC(=O)c2ccc(Cn3cc([N+](=O)[O-])cn3)o2)cc1,-65
11,N/C(=N/[N+](=O)[O-])N1CCN(C(=O)Oc2ccc([N+](=O)[O-])cc2)CC1,-36.5
12,CCC(Sc1nccn1C)C(=O)Nc1ccc(Cl)cn1 (stereo not shown),5.78
13,O=C(Cn1cc2c(n1)CCCCC2)NCc1ccccn1,-2.69
14,Cc1ccccc1CN1C(=O)c2ccccc2Sc2ccc(C(=O)NCCCN3CCOCC3)cc21,-62.9
15,CC1(CCc2ccccc2)NC(=O)N(Cc2nnc(-c3ccccc3Br)o2)C1=O (stereo not shown),-26
16,CC(NS(=O)(=O)c1ccc(Cl)cc1)C(=O)Nc1ccc2c(c1)OCCO2 (stereo not shown),-19.4
17,CCOc1ccc(S(=O)(=O)N(CC(=O)NCc2ccncc2)c2ccc(C)cc2)cc1,-56.5
18,N=c1c2c(ncn1CCN1CCOCC1)Oc1ccc3ccccc3c1C2c1ccccc1 (stereo not shown),-49.3
19,CCN(CC)c1ccc(NC(=O)CCNS(=O)(=O)c2ccc3c(c2)CCC(=O)N3)c(C)c1,5.77
20,Cc1ccc(/C=C/C(=O)N2CC(=O)Nc3ccccc32)o1,-24.2
21,Cc1ccc(CSCc2ccc(C(=O)NC3CC3)o2)cc1,-5.31

row,Compound,"hERG current change (%, negative = inhibition) at 10uM [%]"
1,Nc1nc2ccccc2n1CCOc1ccccc1Cl,-3.5
2,C/C(=N\NC(=O)c1nnn(-c2nonc2N)c1CSc1ccc(C)cc1)c1ccco1,-9.04
3,CCn1cc(CN2CCc3c([nH]c4ccccc34)C2c2cccc(OC)c2OC)c(C)n1 (stereo not shown),7.99
4,O=C(CCCCCn1c(=S)[nH]c2ccc(N3CCOCC3)cc2c1=O)NCc1ccccc1Cl,4.65
5,Cn1c(-c2cccc3ccccc23)n[nH]c1=S,21.9
6,COc1ccc(CCN2CC(C(=O)NCc3ccc(F)cc3)CC2=O)cc1OC (stereo not shown),2.45
7,CCc1ccc(C(=O)NC(CC(C)C)C(=O)O)cc1 (stereo not shown),-2.4
8,CCOCCCn1c(=N)c(C(=O)NCCN2CCOCC2)cc2c(=O)n3cccc(C)c3nc21,-53.6
9,COc1ccccc1C1C2=C(CCCC2=O)N(CC(=O)O)C2=C1C(=O)CCC2,15.9
10,O=C(NC1CCS(=O)(=O)C1)c1ccc(S(=O)(=O)N2CCCCC2)cc1 (stereo not shown),1.86
11,CCN1/C(=C/c2ccc3cc(C)ccc3[n+]2CC)Sc2ccccc21.[I-],-90.6
12,CC1CCN(C2=NC(=O)/C(=C/c3ccc(O)cc3)S2)CC1,-24.7
13,CC(=O)c1cccc(CN2CCC(n3nccc3NC(=O)CCCc3ccccc3)CC2)c1,-37.8
14,COc1ccc(Nc2nc3[nH]c(=O)cc(O)c3s2)cc1,14.2
15,O=C(O)c1ccc(OCC(O)Cn2c3ccccc3c3ccccc32)cc1 (stereo not shown),-18.5
16,COc1ccc(N2CCN(C(=O)C3CCN(S(=O)(=O)c4cccs4)CC3)CC2)cc1,-49.3
17,CSc1nncc(-c2ccc(F)c(F)c2)n1,10.8
18,O=C(COC(=O)CNC(=O)c1ccccc1F)NCC(F)(F)F,9.36
19,CCOc1cccc(-c2nn3c(-c4ccccn4)nnc3s2)c1,6.33
